Screening data from PubChem.
The full list was thinned out, with hits kept by preference.
BRCT PPI green = qHTS Assay for Inhibitors of BRCT-Phosphoprotein Interaction (Green Fluorophore) | BRCA1 BRCT-phosphopeptide binding, green fluorescence polarization | Breast cancer type 1 susceptibility protein (Homo sapiens), P38398 | Potency, µM (doses to about 76.9 µM), for the others: at the top dose activity change, negative = inhibition, most hits filed as inhibitors | hit rate 0.05% among 75,000 | AID 875, 2007;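 also: potency is read from the fitted curve at half-maximal effect; plate controls were peptide without protein for full effect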
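Compounds were incubated for 12 min at room temperature with a complex of 100 nM fluorescein-tagged pBACH1 decapeptide and 250 nM His-tagged BRCT protein. Buffer was phosphate pH 7.3 with EDTA, DTT and Tween 20. Disruption of binding lowers the polarization signal.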
Pol III holo inh = qHTS Assay for Inhibitors of DNA Polymerase III Holoenzyme System; Potency, µM (highest dose often 57.1 µM), for inactives: at the top dose activity change, negative = inhibition; reconstituted DNA polymerase III holoenzyme replication, biochemical; hit rate 0.25% among 71,000; also: potency is read from the fitted curve at half-maximal effect; % is scaled to controls: 0 for no effect and ±100 for the full control effect
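Reconstituted *E. coli* holoenzyme (0.35 nM Pol III, 1 nM beta, 154 nM SSB, 2 nM primase) was preincubated with compound for 15 min at RT. Synthesis on 1.4 nM ssM13Gori ran 35 min, then was stopped with PicoGreen/EDTA and read as dsDNA fluorescence.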
ALOX15B inhib = qHTS Assay for Inhibitors of 15-hLO-2 (15-human lipoxygenase 2); purified 15hLO-2, xylenol orange hydroperoxide absorbance; Potency, µM (doses to about 57.1 µM), without a hit: top-dose activity change, negative = inhibition, usual class: inhibitors; hit rate 0.56% among 110,000; AID 881, 2007; also: potency is read from the fitted curve at half-maximal effect; % is scaled to controls: 0 for no effect and ±100 for the full control effect; nearly all actives have a fitted effect of over 60% in size
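Purified human 15hLO-2 (50 nM) preincubated 15 min with compound, then 45 uM arachidonic acid for 90 min at RT in 25 mM Hepes pH 7.5, 0.01% Triton X-100. Hydroperoxide detected by Fe-xylenol orange; 573/405 nm absorbance ratio.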
YjeE inh = qHTS Assay for Inhibitors of YjeE; purified YjeE enzyme, qHTS inhibition assay; tRNA threonylcarbamoyladenosine biosynthesis protein TsaE (Escherichia coli (strain …; Potency, µM; AID 605, 2007; hit rate 0.05% among 71,000
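Purified YjeE (10 uM) with BODIPY Texas Red-labeled ADP probe (2 uM); compounds pin-transferred, 15 min at room temperature. Binding inhibition read as decreased fluorescence polarization; ADP titration as control.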
BRCT inh red = qHTS Assay for Inhibitors of BRCT-Phosphoprotein Interaction (Red Fluorophore) | BRCT-phosphopeptide binding, red fluorescence polarization | Potency, µM (top dose mostly 76.9 µM), for inactives: at the top dose activity change, negative = inhibition, most hits filed as inhibitors | hit rate 0.03% among 75,000 | AID 892, 2007; also: % is scaled to controls: 0 for no effect and ±100 for the full control effect
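Fluorescence polarization: 100 nM His-tagged BRCA1 BRCT with 100 nM TAMRA-labelled phospho-BACH1 decapeptide, phosphate buffer pH 7.3 with 150 mM NaCl, DTT, 0.01% Tween 20; 12 min RT. Binding inhibition seen as FP decrease.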
ALOX15 inhib = qHTS Assay for Inhibitors of 15-hLO (15-human lipoxygenase) | Polyunsaturated fatty acid lipoxygenase ALOX15 (Homo sapiens), P16050 | purified 15hLO-1, xylenol orange hydroperoxide absorbance | Potency, µM (top dose mostly 57.1 µM), inactives show at the highest dose activity change, negative = inhibition, most hits filed as inhibitors | hit rate 1.4% among 74,000 | AID 887, 2007; also: potency is read from the fitted curve at half-maximal effect; % is scaled to controls: 0 for no effect and ±100 for the full control effect; nearly all actives have a fitted effect of over 55% in size
Target sequence (P16050 whole entry, looked up): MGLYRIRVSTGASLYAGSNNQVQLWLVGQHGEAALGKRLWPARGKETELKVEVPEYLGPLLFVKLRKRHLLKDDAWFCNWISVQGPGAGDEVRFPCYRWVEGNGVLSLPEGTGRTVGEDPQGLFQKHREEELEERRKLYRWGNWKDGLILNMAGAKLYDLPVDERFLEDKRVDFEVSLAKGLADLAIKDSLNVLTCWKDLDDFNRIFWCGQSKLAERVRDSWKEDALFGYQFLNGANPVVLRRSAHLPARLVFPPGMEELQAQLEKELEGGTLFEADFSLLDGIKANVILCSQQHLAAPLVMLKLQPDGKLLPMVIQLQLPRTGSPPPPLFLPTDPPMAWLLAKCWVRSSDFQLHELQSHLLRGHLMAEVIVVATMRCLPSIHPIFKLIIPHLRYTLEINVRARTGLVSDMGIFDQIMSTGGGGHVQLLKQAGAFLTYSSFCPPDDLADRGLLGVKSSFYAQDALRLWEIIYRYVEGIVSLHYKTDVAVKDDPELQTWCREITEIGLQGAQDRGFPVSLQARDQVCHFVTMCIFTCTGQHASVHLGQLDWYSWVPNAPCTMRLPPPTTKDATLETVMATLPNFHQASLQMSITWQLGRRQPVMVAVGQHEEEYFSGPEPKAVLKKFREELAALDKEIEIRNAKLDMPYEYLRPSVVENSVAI
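Purified human 15hLO-1 (40 nM) in 25 mM Hepes pH 7.5, 0.01% Triton X-100, preincubated 15 min RT with compound, then 50 uM arachidonic acid for 6 min. Hydroperoxide read by ferrous/xylenol orange, 30 min; 573/405 nm absorbance ratio gave progress.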
* hit, by the source's call; i = inactive; u = inconclusive; x = not tested or not shown; [ ] = remark or other dose. Calls follow the shape of the dose curve; as a rule, active = well fitted curve in the direction sought with a large enough effect; inconclusive = small, poorly fitted or top-dose-only effect, or another doubt; inactive = no such curve, though single readings can be large; an effect the other way counts as inactive or inconclusive.

SMILES	BRCT PPI green	Pol III holo inh	ALOX15B inhib	YjeE inh	BRCT inh red	ALOX15 inhib
O=C(O)c1cnc2ccccc2n1	-4%	-5%	8%	i	0%	20µM*
Cc1ccc(C)n1NC(=O)c1cccs1	0%	-1%	-12%	i	1%	16µM*
Cc1ccc(NC(=S)NCCc2c[nH]c3ccccc23)cc1	x	x	25µM*	x	x	x
COc1cc(/C=C(/C#N)C(=O)NCCc2c[nH]c3ccccc23)ccc1OCc1ccccc1F	x	x	-27%	x	x	x
CSc1nc(-c2ccco2)nn1S(=O)(=O)c1ccccc1	1%	1%	-2%	i	0%	-13%
[O-][n+]1c(CN2CCCCC2)nc2cccc3c2c1-c1ccccc1-3	1%[15.4 µM]	-5%[11.4 µM]	4%[11.4 µM]	i	-4%[15.4 µM]	-27%[11.4 µM]
NCCNc1ncnc2ccc(Cl)cc12	0%[15.4 µM]	0%[11.4 µM]	-1%[11.4 µM]	i	-1%[15.4 µM]	-3%[11.4 µM]
CCCCNc1nc(C)nc2c1nc(-c1ccccc1)n2CCCN1CCCCC1C (stereo not drawn)	0%	-1%	53%	i	0%	-1%
O=C1C=CC2=C3c4cc(O)c(O)cc4C[C@@]3(O)COC2=C1O	x	0.02µM*	x	u	x	x
COc1ccc(-c2coc3cc(O)ccc3c2=O)c(OC)c1O	0%	x	-9%	x	1%	1%
COc1cc2c(cc1OC)-c1cc3nc4ccccc4nc3n1C(C)(C)C2	-11%	9%	25µM*	i	-2%	13µM*
CCN1C(=O)[C@H]2[C@H]3[C@H](O)[C@H](O)C/C(=N/NC(=O)OCc4ccccc4)[C@@H]3CC[C@@H]2C1=O	1%[15.4 µM]	x	x	x	-1%[15.4 µM]	2%[11.4 µM]
COc1ccc(O[C@H]2C=C[C@@H](c3ccccc3)O[C@@H]2CON=C(C)C)cc1	1%[15.4 µM]	x	x	x	0%[15.4 µM]	2%[11.4 µM]
C=C(C)C1CC=C(C)C(OC(C)=O)C1 (stereo not drawn)	-2%	-1%	-4%	i	0%	47%
O=C1c2c(O)cc(O)cc2O[C@@H](c2ccc(O)c(O)c2)[C@H]1O	-2%	-1%	-13%	i	1%	13µM*
CSCC[C@@H]1NC(=O)C/C=C\[C@@H](C)COC(=O)[C@@H](CCSC)NC(=O)C/C=C\[C@@H](C)COC1=O	-4%[15.4 µM]	x	x	x	2%[15.4 µM]	4%[11.4 µM]
NC(=O)SCC(=O)Nc1ccc(Cl)cc1	-2%	x	u	x	-2%	25µM*
Nc1nc2sc3c(c2c(=O)s1)CCCC3	-5%	-3%	6%[2.29 µM]	i	-2%	0.79µM*
O=C(Nc1cccs1)Nc1ccccc1Cl	3%	-6%	u	i	0%	13µM*
Cc1nnc2n(-c3ccccc3)c(=O)c3c4c(sc3n12)COC(C)(C)C4	x	x	-5%	x	x	x
CCc1cccc(CC)c1NC(=O)C1CC(=O)N(c2ccc3c(c2)OCCO3)C1 (stereo not drawn)	x	x	-6%	x	x	x
Cc1cccc(C)c1NC(=O)CN1C(=O)S/C(=C\c2cccn2C)C1=O	x	x	-2%	x	x	x
